Bioassay records (PubChem)
TMEM16A inh = TMEM16A chloride channel inhibitors, primary screen, cell-based, HTS. hit rate 1.2% among 310,000. normalized B-score (activity score, 25-100; higher = stronger inhibition) at 10 µM. AID 588511, 2011. HEK293 TMEM16A/YFP iodide influx fluorescence, ionomycin. Anoctamin-1 (Mus musculus), Q8BHY3;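 active = ratio plate-corrected score three or more library SD toward inhibition, starting fluorescence score within five deviations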;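 note: score derived from kinetic fluorescence span divided by baseline fluorescence per well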
TMEM16A act = TMEM16A chloride channel activators or potentiators, primary screen, cell-based, HTS; Anoctamin-1 (Mus musculus), Q8BHY3; hit rate 0.3% among 340,000; HEK293 TMEM16A/YFP-H148Q/I152L, iodide quench fluorescence; stronger effect = lower value; B-score at 10 µM; AID 623877, 2012;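 active = fluorescence-ratio B-score plate-corrected deviation score at least 3 library SD below zero, with starting fluorescence score within 5 deviations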;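 note: channel opened by trigger with iodide after compound preincubation; score built on the fluorescence ratio of max minus min over baseline; more negative score means more quench and so TMEM16A activation or potentiation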
TLR4 MyD88 comp = inhibitors of TLR4-MyD88 association in cells, primary screen, cell-based, HeLa CL3-4, BLA complementation, FRET ratio. Toll-like receptor 4 (Homo sapiens) + Myeloid differentiation primary response protein …. HeLa CL3-4 TLR4/MyD88 BLA complementation. inhibition, % at 8.4 µM. hit rate 0.18% among 200,000; in the data active = inhibition above about 25%
HTR2A ag = mouse Htr2a agonists via beta-arrestin recruitment, primary screen, cell-based, luminescence. 5-hydroxytryptamine receptor 2A (Mus musculus), P35363. CHO-K1 mHTR2A beta-arrestin complementation; percent of 30 µM serotonin response. activation, % at 7.6 µM. hit rate 0.66% among 360,000. AID 624169, 2012;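 active = activation above a run cutoff, the mean activation of all tested compounds plus 3 SD, cut at about 14% in these data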
TLR9-MyD88 block = inhibitors of TLR9-MyD88 association in cells, primary screen, cell-based, CHO, BLA complementation, fluorescence | Toll-like receptor 9 (Homo sapiens) + Myeloid differentiation primary response protein … | CCF4 FRET ratio | inhibition, % at 4.98 µM | hit rate 0.21% among 340,000;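 active = inhibition above the mean over all tested compounds plus 3 SD, cut at about 21% in these data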
NOD2 RIPK2 PPI = NOD2-RIPK2 binding disruptors in cells, primary screen, fluorescence, CHO cells, BLA complementation; inhibition, % at 4.98 µM; hit rate 0.38% among 360,000; CCF4 ratio; AID 624267, 2012; in the data active = inhibition above about 21%
Target sequence (O43353 whole entry, looked up): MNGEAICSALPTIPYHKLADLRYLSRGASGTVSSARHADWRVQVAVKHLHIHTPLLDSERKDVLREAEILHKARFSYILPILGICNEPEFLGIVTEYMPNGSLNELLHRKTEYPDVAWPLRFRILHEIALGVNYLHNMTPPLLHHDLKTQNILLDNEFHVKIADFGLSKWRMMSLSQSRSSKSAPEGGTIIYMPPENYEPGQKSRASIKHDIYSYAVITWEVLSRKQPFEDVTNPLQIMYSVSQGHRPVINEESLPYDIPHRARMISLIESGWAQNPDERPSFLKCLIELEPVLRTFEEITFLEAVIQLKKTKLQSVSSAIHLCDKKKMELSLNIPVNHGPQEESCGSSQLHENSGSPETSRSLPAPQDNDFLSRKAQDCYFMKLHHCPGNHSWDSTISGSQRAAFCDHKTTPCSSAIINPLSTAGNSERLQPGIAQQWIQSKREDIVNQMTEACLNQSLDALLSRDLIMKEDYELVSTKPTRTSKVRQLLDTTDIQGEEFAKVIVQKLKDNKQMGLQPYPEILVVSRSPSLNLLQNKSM
Hits are given with their value; n = inactive; x = no result shown. Rows were chosen to be rich in hits. Some 2.4% of all compounds tested hit in one or more screens of this group.

SMILES | TMEM16A inh | TMEM16A act | TLR4 MyD88 comp | HTR2A ag | TLR9-MyD88 block | NOD2 RIPK2 PPI
COc1cccc(COc2cc3ccccc3nc2C)c1 | 25 | n | n | n | n | n
O=C(NCCCNC(=O)c1cccs1)c1cccs1 | n | -12 | n | n | n | n
COc1ccccc1-n1c(=O)c(C#N)c(-c2ccc([N+](=O)[O-])cc2)c2cc(C(=O)c3cc(F)ccc3O)cnc21 | n | n | n | n | n | n
C#CCOCCOCCOCCNc1nc(N2CCN(C(=O)CCCCCCCCCCNC(=O)[C@H](CCCCN)n3cc(CCCC(=O)O)nn3)CC2)nc(N2CCN(C(=O)CCCCCCCCCCNC(=O)[C@H](CCCN=C(N)N)n3cc(C[C@@H](C)CC)nn3)CC2)n1 | 100 | -16 | x | n | n | n
C#CCN1C=C(C(=O)OCC)C(C)N(Cc2ccccc2I)S1(=O)=O (configuration not stated) | x | -5 | x | n | n | n
Cc1cccc(NC(=O)CCNC(=O)c2ccco2)c1C | n | n | n | n | n | n
Cc1cccc(OCCSCc2nc3ccccc3[nH]2)c1 | n | n | n | n | n | n
Cc1ccc(-n2c(SCC(=O)NCC3CCCO3)nc3c(c2=O)SCC3)cc1 (configuration not stated) | n | n | n | n | n | n
C#CCN1C=C(C(=O)OCC)C(C)NS1(=O)=O (configuration not stated) | x | n | x | n | n | n
Cc1cccc(/C=N/n2c(-c3cc(-c4ccccc4)n[nH]3)n[nH]c2=S)c1 | n | -6.6 | n | n | n | n
COc1cccc(NC(=O)Nc2nc(SC)ns2)c1 | n | n | x | n | n | n
CN(C)S(=O)(=O)c1cccc(NC(=O)COC(=O)c2ccc3ccccc3n2)c1 | x | n | x | n | n | n
CC(C)(C)C1COc2ccccc2N1C(=O)c1ccccc1Cl (configuration not stated) | n | -15 | x | n | n | n
C=CC[n+]1c(-c2ccc(OC)cc2)csc1NNC(=O)Nc1ccccc1 | 100 | n | n | n | n | n
O=S(=O)(Nc1ncnc2sc3c(c12)CCC3)c1ccc2ccccc2c1 | 100 | n | n | n | n | n
COC(=O)c1ccc(/C(O)=C(\C#N)c2nc3ccccc3s2)cc1 | 25 | n | n | n | n | n
COc1ccc(C)cc1Nc1n[n+](-c2ccccc2)c(-c2ccc(OC)c(OC)c2OC)s1 | n | n | x | n | n | n
CCc1ccccc1NC(=O)c1cccc(N2C(=O)C3C4CCC(C4)C3C2=O)c1 (configuration not stated) | n | n | n | n | n | n
Cc1nc2ccc(NC(=O)N3CCOCC3)cc2nc1C | n | n | n | n | n | n
CCNC(=O)c1ccc2c(c1)C1C3CCC(C3)C1C(c1ccccc1)N2 (configuration not stated) | n | -6.7 | n | n | n | n
CC(C)(C)C(=O)Nc1nc(=S)ss1 | 100 | n | n | n | n | n
O=C(Cc1c(C(=O)O)[nH]c2ccccc12)Nc1ccc2c(c1)OCO2 | n | n | n | n | n | n
CC1CC(CCC(=O)NC(=S)Nc2ccc(S(N)(=O)=O)cc2)C(=O)O1 (configuration not stated) | n | -4.7 | n | n | n | n
COc1ccc([C@H]2CC(=O)C=C(c3ccc(-c4ccccc4)c(F)c3)C2)cc1OC | x | -6.2 | x | n | n | n
CSc1ncc(Cl)c(C(=O)Nc2cccc(C)c2)n1 | n | n | n | n | n | n
SMILES | TMEM16A inh | TMEM16A act | TLR4 MyD88 comp | HTR2A ag | TLR9-MyD88 block | NOD2 RIPK2 PPI
COc1ccc(NS(=O)(=O)c2cc(NC(=O)CCNC(=O)c3ccco3)ccc2OC)cc1 | x | n | x | n | n | n
Nc1c(C(=O)OCC2CCCO2)c2nc3ccccc3nc2n1C1CCCC1 (configuration not stated) | n | n | n | n | n | n
O=C(O)CSCC(=O)N(Cc1ccccc1)c1nc(-c2ccccc2)c(-c2ccccc2)s1 | 100 | n | x | n | n | n
COc1ccc(NC(=O)N(C)C[C@H]2Oc3c(NC(=O)Nc4ccc(C(F)(F)F)cc4)cccc3C(=O)N([C@H](C)CO)C[C@@H]2C)cc1 | x | n | x | 23 | n | n
CCc1cc2c(=O)c(-c3nc(C)cs3)coc2cc1OC(C)C(=O)NCCO (configuration not stated) | n | n | n | n | n | n
N#C/C(=C(/O)c1ccccc1F)c1nc2cc(C(F)(F)F)ccc2s1 | n | n | n | n | n | n
Cc1[nH]c(=O)c(C(=O)/C=C/c2ccccc2F)c2c1CCCC2 | n | n | n | n | n | 23
O=C1CCCN1CCCN=c1c([N+](=O)[O-])nn(-c2ccc(Cl)cc2)n1O | x | -42 | n | n | n | n
CC(C)CC(=O)NC(NC(=S)Nc1sc2c(c1C#N)CCCC2)C(Cl)(Cl)Cl (configuration not stated) | 100 | n | n | n | n | n
Cc1ccc(C(=O)Nc2nnc(S(=O)(=O)Nc3ccccc3C)s2)cc1C | n | n | x | n | n | n
N#CC1=C(S)N(c2ccccc2)C2(CCCCC2)NC1=O | n | -5 | n | n | n | n
O=C(COC(=O)Cn1c(C(F)(F)F)nc2ccccc21)Nc1ccc2c(c1)OCCO2 | n | n | n | n | n | n
CN(C(=O)COC(=O)c1cncc(Br)c1)C1CCS(=O)(=O)C1 (configuration not stated) | n | n | n | n | n | n
O=C(/C=C/c1ccco1)Nc1cccc(S(=O)(=O)N2CCOCC2)c1 | n | n | n | n | n | n
O=C1C(Cl)=C(NCC2CCCO2)C(=O)N1c1cccc(Cl)c1Cl (configuration not stated) | n | n | n | n | n | n
Cc1ccc(C(=O)N[C@@H](Cc2ccccc2)C(=O)N2CCC3(CC2)NCCc2[nH]cnc23)cc1C | n | -50 | x | n | n | n
NS(=O)(=O)c1ccc(-c2cccc(/C=C3\SC(=O)NC3=O)c2)cc1 | n | -4.9 | x | n | n | n
COc1cc2ccccc2cc1C(=O)Nc1ccccc1N1CCCC1 | n | n | x | n | n | n
CC1CCCCC1NC(=O)c1ccc(S(=O)(=O)N2CCN(C)CC2)cc1 (configuration not stated) | n | n | x | n | n | n
